Values joined by “and” are separate entries in the source; they are usually repeats but may differ in a detail not shown here. Equal values may be shown once. Read-outs that look alike come from different tables or passages of the source.
What was measured:
Conditions in all cases: concentration: 1 μM, replicates: in singlicate, n = 1
FLT3-autoinhibited = tested on: FLT3-autoinhibited
FLT3 = tested on: FLT3
FLT4 = tested on: FLT4
FRK = tested on: FRK
FYN = tested on: FYN
GAK = tested on: GAK
GCN2(Kin.Dom.2,S808G) = tested on: T1, GCN2(Kin.Dom.2,S808G)
T1 construct: gene EIF2AK4

GRK1 = tested on: GRK1
GRK2 = tested on: T2, GRK2
T2 construct: gene ADRBK1

GRK3 = tested on: T3, GRK3
T3 construct: gene ADRBK2
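Note: KINOMEscan kinase panel screen.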

| Compound | %Inh (FLT3-autoinhibited) [%] | %Inh (FLT3) [%] | %Inh (FLT4) [%] | %Inh (FRK) [%] | %Inh (FYN) [%] | %Inh (GAK) [%] | %Inh (GCN2(Kin.Dom.2,S808G)) [%] | %Inh (GRK1) [%] | %Inh (GRK2) [%] | %Inh (GRK3) [%] | %Inh (FLT3-autoinhibited; 1 µM) | %Inh (FLT3; 1 µM) | %Inh (FLT4; 1 µM) | %Inh (FRK; 1 µM) | %Inh (FYN; 1 µM) | %Inh (GAK; 1 µM) | %Inh (GCN2(Kin.Dom.2,S808G); 1 µM) | %Inh (GRK1; 1 µM) | %Inh (GRK2; 1 µM) | %Inh (GRK3; 1 µM) |
| --- | --- | --- | --- | --- | --- | --- | --- | --- | --- | --- | --- | --- | --- | --- | --- | --- | --- | --- | --- | --- |
| O=C(Nc1n[nH]c2cc(-c3cccc(F)c3)ccc12)C1CC1 [SB-735464] | 0 | 21 | 0 | 6 | 0 | 9 | 0 | 14 | 0 | 12 |  |  |  |  |  |  |  |  |  |  |
| CC(C)(C)n1cnc2c(N)ncnc21 [SKF-97359] | 0 | 19 | 0 | 0 | 0 | 0 | 29 | 0 | 39 | 24 |  |  |  |  |  |  |  |  |  |  |
| NCC(NC(=O)c1cc(-c2cn[nH]c2)c(-c2ccnc3[nH]ccc23)s1)c1ccccc1.O=C(O)C(F)(F)F.O=C(O)C(F)(F)F (stereo not drawn) [GSK1325775] | 21 | 69 | 14 | 0 | 25 | 91.9 | 99.1 | 35 | 70 | 76 |  |  |  |  |  |  |  |  |  |  |
| CCc1nc(-c2cccc(C)c2)c(-c2ccnc(NCc3ccccc3)c2)s1 | 18 | 0 | 0 | 0 | 0 | 11 | 11 | 9 | 0 | 6 |  |  |  |  |  |  |  |  |  |  |
| O=C(Nc1cccc(-c2nn3ncccc3c2-c2ccnc(Nc3cccc(C(F)(F)F)c3)n2)c1)c1c(F)cccc1F [GSK299495] | 0 | 41 | 40 | 88 | 62 | 1 | 8 | 6 | 0 | 33 |  |  |  |  |  |  |  |  |  |  |
| O=C(NCCNc1ccnc(Nc2ccc(F)cc2)n1)Nc1ccccc1F [GSK1379880] | 0 | 0 | 0 | 0 | 28 | 0 | 3 | 0 | 0 | 23 |  |  |  |  |  |  |  |  |  |  |
| O=c1cc(N2CCOCC2)nc2n(Cc3cccc(F)c3)ccn12 [GSK2297430] | 0 | 24 | 9 | 8 | 1 | 14 | 0 | 0 | 0 | 0 |  |  |  |  |  |  |  |  |  |  |
| COc1ccc(S(=O)(=O)NC2CCN(c3cc(C)nc(Nc4cccc(C#N)c4)n3)CC2)cc1.O=C(O)C(F)(F)F [GSK1653539] | 0 | 0 | 2 | 0 | 0 | 0 | 0 | 0 | 0 | 0 |  |  |  |  |  |  |  |  |  |  |
| Cl.Nc1ncnc2occ(-c3ccc(NC(=O)Nc4cc(C(F)(F)F)ccc4F)cc3)c12 [SB-707548] | 83 | 99.4 | 100 | 95.7 | 22 | 0 | 8 | 12 | 0 | 36 |  |  |  |  |  |  |  |  |  |  |
| Cl.Cl.Cl.Fc1ccc(-c2ncn(C3CCNCC3)c2-c2ccnc(Nc3ccccc3)n2)cc1 [SB-238039] |  |  |  |  |  |  |  |  |  |  | 0% and 18% | 4% and 26% | 15% and 9% | 0% and 35% | 0% and 1% | 84% and 74% | 0% and 27% | 32% and 25% | 0% and 16% | 32% and 0% |
| NCCNS(=O)(=O)c1ccc(-c2ccnc3[nH]ccc23)cc1 [GSK977617] |  |  |  | 0 |  |  | 0 |  |  |  | 27% and 39% | 87% and 73% | 48% and 21% |  | 25% and 16% | 46% and 19% |  | 75% and 52% | 4% and 0% | 12% and 36% |
| Cc1cn2c(=O)cc(N3CCOCC3)nc2n1Cc1cccc(Cl)c1Cl [GSK2334006] | 10 | 13 | 39 | 28 | 23 | 35 | 12 | 2 | 3 | 0 |  |  |  |  |  |  |  |  |  |  |
| c1ccc(-c2cc(-c3c[nH]nc3-c3ccccn3)ccn2)cc1 [GW576604] | 0 | 0 | 0 | 0 | 20 | 78 | 1 | 0 | 0 | 17 |  |  |  |  |  |  |  |  |  |  |
| Cc1cccc(-c2nc(Nc3ccc4ncsc4c3)c3ccccc3n2)n1 [GW867588] | 12 | 2 | 0 | 0 | 4 | 0 | 4 | 0 | 9 | 0 |  |  |  |  |  |  |  |  |  |  |
| COc1cc2c(cc1OC[C@@H](O)CO)ncc1c3ccc(C#N)cc3[nH]c21 | 90 | 97.5 | 7 | 0 | 0 | 98.9 | 82 | 16 | 13 | 0 |  |  |  |  |  |  |  |  |  |  |
| CC(C)Oc1ccc2c(-c3ccnc(Nc4ccc(N5CCN(C)CC5)cc4)n3)cnn2n1 [GW696155] | 70 | 98.3 | 30 | 41 | 53 | 96.3 | 100 | 5 | 0 | 48 |  |  |  |  |  |  |  |  |  |  |
| COC(=O)Nc1nc2cc(Oc3ccc(NC(=O)Nc4cc(F)ccc4F)cc3)ccc2[nH]1.Cl [GW701424] | 14 | 99.2 | 85 | 20 | 0 | 0 | 0 | 11 | 0 | 50 |  |  |  |  |  |  |  |  |  |  |

| Compound | %Inh (FLT3-autoinhibited) [%] | %Inh (FLT3) [%] | %Inh (FLT4) [%] | %Inh (FRK) [%] | %Inh (FYN) [%] | %Inh (GAK) [%] | %Inh (GCN2(Kin.Dom.2,S808G)) [%] | %Inh (GRK1) [%] | %Inh (GRK2) [%] | %Inh (GRK3) [%] | %Inh (FLT3-autoinhibited; 1 µM) | %Inh (FLT3; 1 µM) | %Inh (FLT4; 1 µM) | %Inh (FRK; 1 µM) | %Inh (FYN; 1 µM) | %Inh (GAK; 1 µM) | %Inh (GCN2(Kin.Dom.2,S808G); 1 µM) | %Inh (GRK1; 1 µM) | %Inh (GRK2; 1 µM) | %Inh (GRK3; 1 µM) |
| --- | --- | --- | --- | --- | --- | --- | --- | --- | --- | --- | --- | --- | --- | --- | --- | --- | --- | --- | --- | --- |
| O=C(NCCCN1CCOCC1)c1cccc(Nc2nccc(Nc3ccc(Oc4ccccc4)cc3)n2)c1 [GW663929] | 33 | 90.7 | 4 | 48 | 93.5 | 33 | 36 | 8 | 0 | 20 |  |  |  |  |  |  |  |  |  |  |
| CCn1cnc2c(N)ncnc21 [GW345098] | 0 | 13 | 13 | 10 | 15 | 0 | 6 | 0 | 0 | 0 |  |  |  |  |  |  |  |  |  |  |
| O=C(NOCC1CC1)c1ccc(F)c(F)c1Nc1ccc(I)cc1Cl | 0 | 0 | 1 | 0 | 0 | 0 | 0 | 0 | 0 | 0 |  |  |  |  |  |  |  |  |  |  |
| CC(C)(CN)c1nc(-c2ccc(Cl)c(O)c2)c(-c2ccncc2)[nH]1.O=C(O)C(F)(F)F [SB-477794] | 0 |  |  |  |  |  |  | 0 |  |  |  | 0% and 29% | 78% and 74% | 99.5% and 99.1% | 97.3% and 96.8% | 71% and 56% | 14% and 0% |  | 0% and 26% | 65% and 0% |
| CN(C(=O)c1ccc(-c2cc(-c3c[nH]nc3-c3ccccn3)ccn2)cc1)C1CCOCC1 [GW810083] | 0 | 8 | 0 | 6 | 1 | 9 | 2 | 10 | 18 | 18 |  |  |  |  |  |  |  |  |  |  |
| O=C(NCCNc1ccnc(Nc2ccc(F)cc2)n1)c1cc2ccccc2s1 [GSK1379874] | 0 | 0 | 9 | 6 | 0 | 0 | 0 | 0 | 0 | 0 |  |  |  |  |  |  |  |  |  |  |
| N#Cc1c(N2CCOCC2)sc(-c2ccn[nH]2)c1-c1ccc(Cl)cc1 | 12 | 0 | 0 | 0 | 0 | 0 | 0 | 15 | 0 | 25 |  |  |  |  |  |  |  |  |  |  |
| COc1cc(Nc2nccc(N3CCC(NC(=O)c4cccc(NC(C)=O)c4)C3)n2)cc(OC)c1OC (stereo not drawn) [GSK1379754] | 6 | 50 | 23 | 16 | 35 | 44 | 17 | 0 | 0 | 18 |  |  |  |  |  |  |  |  |  |  |
| COc1ccc(CNC(=O)NC2CCN(c3ccnc(Nc4ccc(OC)cc4)n3)C2)cc1 (stereo not drawn) [GSK1379727] | 0 | 7 | 0 | 0 | 38 | 0 | 11 | 0 | 0 | 48 |  |  |  |  |  |  |  |  |  |  |
| Cc1c2ccc(N(C)c3ccnc(Nc4cccc(S(N)(=O)=O)c4)n3)cc2nn1Cc1ccccc1.Cl.Cl [GW787226] | 29 | 98.5 | 99.9 | 65 | 75 | 0 | 62 | 0 | 0 | 0 |  |  |  |  |  |  |  |  |  |  |
| CN1c2ccc(CNc3ccc(F)cc3)cc2-c2c(cnn2C)S1(=O)=O | 0 | 36 | 0 | 1 | 4 | 0 | 15 | 10 | 0 | 0 |  |  |  |  |  |  |  |  |  |  |
| N#Cc1ccc(-c2cc(-c3c[nH]nc3-c3ccccn3)ccn2)cc1 [GW693028] | 0 | 0 | 0 | 25 | 0 | 69 | 0 | 0 | 0 | 70 |  |  |  |  |  |  |  |  |  |  |
| Cc1ccc(NC(=O)c2ccnc(N3CCN(C)CC3)c2)cc1-c1ccc(C(=O)NCC2CC2)cc1 [GW775604] | 0 | 0 | 0 | 0 | 0 | 0 | 0 | 0 | 0 | 33 |  |  |  |  |  |  |  |  |  |  |
| Fc1ccc(-c2nn3c(OCC(F)(F)F)cccc3c2-c2ccncc2)cc1 [GW514784] | 0 | 4 | 0 | 5 | 0 | 85 | 0 | 0 | 0 | 45 |  |  |  |  |  |  |  |  |  |  |
| Nc1nccc(-c2c(-c3ccc(F)cc3)ncn2C2CCN(CC(F)(F)F)CC2)n1 [SB-236560] | 0 | 18 | 21 | 1 | 0 | 15 | 48 | 18 | 16 | 0 |  |  |  |  |  |  |  |  |  |  |
| NS(=O)(=O)c1cccc(-c2ccc3nccc(-c4cccc(S(N)(=O)=O)c4)c3c2)c1 [GW867253] | 0 | 0 | 0 | 0 | 0 | 14 | 3 | 27 | 0 | 0 |  |  |  |  |  |  |  |  |  |  |

From publication PMC5540273 (PLoS ONE, 2017)
